Source: PubChem BioAssay (EPA / NIEHS)
“And” between values parts separate entries of the source, which are not always exact repeats. Identical values can stand only once. The source made the active and inactive calls. Rule for the calls: active = hit-call score of the fitted dose curve at least 0.9, where 1 is the maximum; inactive = score below 0.9.

The compounds below were run on Tumor necrosis factor (Homo sapiens) (UniProt P01375) (assay: BSK_LPS_TNFa: BioMAP Diversity Plus: LPS Assay for Tumour Necrosis Factor alpha (TNFa) Biomarker Activity (AID 2283085)). Details: primary human HUVEC with PBMC; actives raise or lower the signal.
Tumor necrosis factor (Homo sapiens), sequence (P01375 whole entry, looked up): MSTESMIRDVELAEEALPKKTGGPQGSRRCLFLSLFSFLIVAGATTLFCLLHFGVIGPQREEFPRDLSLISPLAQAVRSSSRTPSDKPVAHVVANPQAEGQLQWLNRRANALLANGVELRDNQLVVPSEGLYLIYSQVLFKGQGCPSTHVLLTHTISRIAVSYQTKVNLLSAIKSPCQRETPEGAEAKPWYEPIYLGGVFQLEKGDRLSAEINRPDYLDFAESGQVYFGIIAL
Experimental: BSK_LPS is a cell-based, multiplexed-readout assay that uses umbilical vein endothelium and peripheral blood mononuclear cells, a human vascular primary cell co-culture, with measurements taken at 24 hours after chemical dosing in a 96-well plate.BSK_LPS_TNFa is an assay component measured in the BSK_LPS assay. It measures TNF-a antibody related to regulation of gene expression using ELISA technology.Data from the assay component BSK_LPS_TNFa was analyzed into 1 assay endpoint. This assay endpoint, BSK_LPS_TNFa, was analyzed with bidirectional fitting relative to DMSO as the negative control and baseline of activity. Using a type of binding reporter, gain or loss-of-signal activity can be used to understand changes in the signaling as they relate to the gene TNF. Furthermore, this assay endpoint can be referred to as a primary readout, because this assay has produced multiple assay endpoints where this one serves a signaling function. To generalize the intended target to other relatable targets, this assay endpoint is annotated to the cytokine intended target family, where the subfamily is inflammatory factor.
The levels of cell surface (or secreted, indicated by the prefix "s") biomarker endpoints were measured by ELISA. Overt cytotoxicity to cells in confluent adherent cultures (all systems other than the BT system) was assessed by measuring total protein levels using sulforhodamine B (SRB) staining in parallel cultures at the time of biomarker measurements, indicated as SRB endpoints. For proliferation assays for adherent cell types, individual cell types are cultured at sub-confluence and relative cell numbers quantified by SRB staining at time points optimized for each system (48 h: 3C and CASM3C systems; 72 h: BT and HDF3CGF systems; 96 h: SAg system). SRB was performed by staining cells with 0.1% SRB after fixation with 10% TCA and reading wells at 560 nm.Viability and proliferation of PBMC (T cells) was quantified by Alamar Blue reduction for the SAg and BT systems. For PBMC viability (referred to as PBMC Cytotoxicity within the assay endpoint names), cells were plated (75,000/well in a 96-well plate) and then chemical samples added for 1 h before addition of activators, SEB and TSST-1 (20 ng/mL final concentration each). Cells were incubated for 90 h. Then, Alamar Blue (20 uL/well) (Invitrogen, Cat DAL1100) was added for 6 h, and the plates were read with a fluorescence microplate reader at 546/580 nm (excitation/emission). For PBMC proliferation, cells were plated and activated as above but incubated for only 16 h prior to addition of Alamar Blue. Plates were read after 6 h.
With `CC(=O)OCC=C(C)CCC=C(C)CCC=C(C)C` the outcome was “inactive”. In the case of `CCC(=O)OCC=Cc1ccccc1`, the outcome was “inactive”. For `CC1=CC(C)C(C=O)C(C)C1` (stereo not given) (tested in a mixture with another compound), the outcome was “inactive”. In the case of `O=C(O)C(F)(F)OC(F)(F)C(F)(F)OC(F)(F)C(F)(F)C(F)(F)C(F)(F)F`, the outcome was “inactive”. In the case of `C=C1CC/C=C(\C)CC[C@@H]2[C@@H]1CC2(C)C`, the outcome was “inactive”. With `C=CC(=O)OCC(CO)(COC(=O)C=C)COC(=O)C=C` the AC50 was 163 nM (active). In the case of `O=C(c1ccc(OCCN2CCCCC2)cc1)c1c(-c2ccc(O)cc2)sc2cc(O)ccc12`, the AC50 was 33800 nM (active). For `CC(=O)OC(C)(C)C1CC=C(C)CC1` (stereo not given), the outcome was “inactive”. In the case of `CC(=O)CCC=C(C)CCC=C(C)C`, the outcome was “inactive”. For `CC(C)(CO)CO`, the outcome was “inactive”. For `CCOC(=O)C=Cc1ccccc1`, the outcome was “inactive”. For `CCCCN(CCO)CCO`, the outcome was “inactive”. With `COc1ccccc1NC(=O)CC(C)=O` the outcome was “inactive”. For `C=C(C)C(N)=O`, the outcome was “inactive”. `CC=CC(=O)C1=C(C)C=CCC1(C)C` was tested, and the outcome was “inactive”. With `C[C@]12CC[C@@H]3c4ccc(O)cc4CC[C@H]3[C@@H]1CC[C@@H]2O` the outcome was “inactive”. `C=C(C)C(=O)OCCC(F)(F)C(F)(F)C(F)(F)C(F)(F)C(F)(F)C(F)(F)C(F)(F)C(F)(F)F` was tested, and the outcome was “inactive”. `O=C(O)C(F)(F)C(F)(F)C(F)(F)C(F)(F)C(F)(F)C(F)(F)C(F)(F)C(F)F` was tested, and the outcome was “inactive”. With `CC/C(=C(\c1ccccc1)c1ccc(OCCN(C)C)cc1)c1ccccc1` the AC50 was 28.6 µM (active) and 17.4 µM (active). For `O=C1OC2(c3ccc(O)cc3Oc3cc(O)ccc32)c2ccccc21`, the outcome was “inactive”. For `c1ccc2c(c1)-c1ccc3ccc4cccc5cc-2c1c3c45`, the outcome was “inactive”. `CC1(C)[C@H](C=C(Cl)Cl)[C@H]1C(=O)OCc1cccc(Oc2ccccc2)c1` was tested, and the outcome was “inactive”. In the case of `CCn1cc(C(=O)O)c(=O)c2ccc(C)nc21`, the outcome was “inactive”. In the case of `c1ccc(Sc2ccccc2)cc1`, the outcome was “inactive”. With `CCCCCCCCCCCCS` the outcome was “inactive”. `Nc1ccc(N)c([N+](=O)[O-])c1` was tested, and the outcome was “inactive”. With `C=C(F)C(=O)OC(C(F)(F)F)C(F)(F)F` the outcome was “inactive”. With `CCCCOCCOCCO` the outcome was “inactive”. With `CCCO[Si](OCCC)(OCCC)OCCC` the outcome was “inactive”. In the case of `O=S(=O)(O)C(F)(F)C(F)(F)OC(F)(F)C(F)(F)F`, the outcome was “inactive”. `CC(C)Cc1ccc(C(C)C(=O)O)cc1` (stereo not given) was tested, and the outcome was “inactive”. `OCCN1CCOCC1` was tested, and the outcome was “inactive”. In the case of `COC(=O)c1ccc(C(=O)OC)cc1`, the outcome was “inactive”. With `CCOC(=O)CCCCCCCCC(=O)OCC` the outcome was “inactive”. `CC(C)(C)c1cccc(O)c1` was tested, and the outcome was “inactive”. For `CC(=O)c1ccc(C)cc1`, the outcome was “inactive”. `CCCCCCCCCC(=O)OCC` was tested, and the outcome was “inactive”. For `O=S1(=O)CC(Cl)(Cl)C(Cl)(Cl)C1`, the AC50 was 938 nM (active). For `OCC(F)(OC(F)(F)C(F)(OC(F)(F)C(F)(F)C(F)(F)F)C(F)(F)F)C(F)(F)F` (stereo not given), the AC50 was 5.64 µM (active) and 5.47 µM (active). `CCCCCCCC1CCCC1=O` (stereo not given) was tested, and the outcome was “inactive”.
